Laboratory results as given in PubChem BioAssay (NCATS).
Results filed as inconclusive are left out. The source made the active and inactive calls. Calls come from the whole dose curve; as a rule, active = well fitted curve in the direction sought with a large enough effect; inconclusive = small, poorly fitted or top-dose-only effect, or another doubt; inactive = no such curve, though single readings can be large; an effect the other way counts as inactive or inconclusive.

Columns and labels:
[1] = COV-362 Cancer Cell Toxicity qHTS against the NCATS CANVASS Library (AID 1347352); note: series mostly up to about 38 µM
Summary of the method: (§1)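 Cells were seeded at 1000 per well and allowed to settle 4 hours at 37 degrees C before pin transfer of compounds as an 11-point series. Viability was read by CellTiter-Glo luminescence after 72 hours' exposure.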

[2] = A2780 Cisplatin Sensitive Ovarian Cancer Cell Toxicity qHTS against the NCATS CANVASS Library (AID 1347353); note: series mostly up to about 46 µM; nearly all actives have a fitted effect of over 60% in size
Summary of the method: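 A2780 cisplatin-sensitive cells (750 per well) were seeded, left 4 h at 37 °C, then pin-dosed in an 11-point series. After 72 h at 37 °C/5% CO2, viability was measured as ATPLite luminescence.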

[3] = UWB1.289-WTBRCA1 Cancer Cell Toxicity qHTS against the NCATS CANVASS Library (AID 1347354); details: outcome: dose series up to 38.3 µM
Summary of the method: as §1

[4] = HEK-293 Cancer Cell Toxicity qHTS against the NCATS CANVASS Library (AID 1347355); note: series mostly up to about 46 µM; nearly all actives have a fitted effect of over 65% in size
Summary of the method: as §1

[5] = HPAF-II 24hr Apoptosis Induction qHTS against the NCATS CANVASS Library (AID 1347356)
Summary of the method: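 HPAF-II cells (500/well) in DMEM + 10% FBS were treated with an 11-point compound series for 24 hours at 37 degrees C. Caspase-3/7 activity was then read by Caspase-Glo DEVD luminescence after 15 min.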

[6] = HEK293 18hr Apoptosis Induction qHTS against the NCATS CANVASS Library (AID 1347357)
Summary of the method: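 HEK293 cells (500 per well, DMEM with 10% FBS) were treated with natural products, incubated 18 hours at 37 degrees C, then caspase-3/7 activity was read by Caspase-Glo luminescence after 15 min at room temperature.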

[7] = HPAF-II 12hr Apoptosis Induction qHTS against the NCATS CANVASS Library (AID 1347358)
Summary of the method: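 HPAF-II cells (500/well, DMEM + 10% FBS) were exposed to compounds for 12 hours at 37 degrees C. Caspase-3/7 activity was then read by Caspase-Glo 3/7 luminescence after 15 min at room temperature.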

[8] = HEK293 24hr Apoptosis Induction qHTS against the NCATS CANVASS Library (AID 1347359)
From the text: Natural products and their derivatives continue to be wellsprings of nascent therapeutic potential. However, many laboratories have limited resources for biological evaluation, leaving their previously isolated or synthesized compounds largely or completely untested. To address this issue, the Canvass library of natural products was assembled (https://tripod.nih.gov/canvass), in collaboration with academic and industry researchers, for quantitative high-throughput screening (qHTS) across a diverse set of cell-based and biochemical assays. The pure (>85% purity by liquid chromatography/mass spectrometry [LC/MS]) Canvass library of 346 natural products were submitted by 45 academic laboratories and companies around the world. We collected pure natural products to circumvent deconvolution and structure elucidation due to time and resource limitations. The library was formatted into 1536-well plates and evaluated in 50 qHTS (in an 11-pnt concentration series) bioassays with broad scope of disease-relevant mechanisms. The resulting data set from 50 different assays was then systematically analyzed to identify overall trends and specific natural products with interesting biological activities. Reported herein are the results of each individual qHTS and their corresponding assay protocol. The Caspase-Glo (R) (Promega) is a homogeneous, luminescent assay that measures caspase activity. The detection substrate contains tetrapeptide sequence DEVD in an "add-mix-measure" format. The reagent generates a luminescent signal produced by a thermostable luciferase. The luminescence is proportional to the amount of caspase activity in the assay reaction. National Center for Advancing Translational Sciences (NCATS), Rockville, MD National Institute of Health (NIH), Bethesda, Maryland
Cancer Cell Apoptosis Assay 1. In a 1536 well, white solid bottom tissue culture plates (Corning 7494), HEK293 cancer cells in DMEM + 10% FBS + 1% P/S media were dispensed in each well at a final concentration of 500 cells / well (5uL volume) using the Multidrop Combi (Thermo Fisher Scientific) dispenser. 2. Compounds were pin transferred (~23nL volume) via Wako Pin-tool (Wako Automation, Richmond VA) equipped with a 1536 pin head. The assay plates were treated with compounds in a concentration series with a final concentration range of […] to 103uM. 3. Doxorubicin was used as a control in a 16pnt titration (1mM; 1:2 dilution; 16-points; n = 2; column 3, rows 1 - 32) and was pin transferred via Wako Pin-tool equipped with a 1536 pin head. The final concentration range of doxorubicin is 0.1nM - 4uM. 4. […] Luminescence signal was acquired via the ViewLux plate reader (PerkinElmer) using a clear filter, 20 second exposure and 2x binning settings.

[9] = HPAF-II 18hr Apoptosis Induction qHTS against the NCATS CANVASS Library (AID 1347360)
Summary of the method: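 HPAF-II cells (500/well, DMEM + 10% FBS) were exposed to compounds for 18 hours at 37 degrees C. Caspase-3/7 activity was then read by Caspase-Glo 3/7 luminescence after 15 min at room temperature.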

[10] = HEK293 12hr Apoptosis Induction qHTS against the NCATS CANVASS Library (AID 1347361)
Summary of the method: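 Read-out: Caspase-Glo 3/7 luminescence (DEVD substrate), 15 min RT. Preceded by 12 h compound exposure of HEK293, 500 cells/well, 11-pt qHTS titration; doxorubicin titration as control.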

Measured: outcome

CC(C)c1ccc2c(c1)CCC1[C@](C)(C(=O)O)CCC[C@]21C (stereo not given in full)
inactive: all assays above

C/C(=C\CC/C(C)=C/CC[C@]1(C)CCc2cc(O)cc(C)c2O1)CC/C=C(\C)C(=O)O
not listed: [2]
inactive: all other assays above

O=C(/C=C/C=C/c1ccc2c(c1)OCO2)N1CCCCC1
not listed: [2] | [4]
inactive: all other assays above

CC(=O)O[C@H]1C[C@@]2(C)[C@@H](CC[C@H]3[C@@]4(C)C=CC(=O)[C@@H](C)[C@@H]4[C@H](OC(C)=O)C(=O)[C@@]32C)/C1=C(\CCC=C(C)C)C(=O)O
not listed: [2] | [4]
inactive: all other assays above
